In the library only some 4.3% were active in any assay of this set; here they are far more common.
HSF1 inh – HSF1 inhibitors in luciferase reporter cells, primary screen, cell-based, NIH3T3, luminescence; actives 0.77% (n = 300,000); activity change, negative = inhibition, % at 7.5 µM (by protocol); NIH3T3-HGL HSE-luciferase, MG132-induced, luminescence 8 h; hits give low values;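 active means more than half of replicate wells show activity change below -50%, luminescence cut by over half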;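 further: luciferase reports HSF-1 transcriptional activity via heat shock element; 0% = median of DMSO wells and -100% = zero luminescence signal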
MITF TRPM1 HTS – activators of MITF-driven TRPM1 promoter reporter, primary screen, cell-based, SK-MEL-5, luciferase, single point; activation, % at 12.5 µM; actives 0.75% (n = 300,000); SK-MEL-5 TRPM1-promoter luciferase, 24 h; % of positive control, neutral wells = 0;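 active means mean activation of at least 80% with every replicate also reaching 80%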;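 further: 0% = neutral control wells and 100% = parthenolide positive control wells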
esBAF inh – Bmi1 luciferase reporter increase in mESCs, primary screen, esBAF inhibitor project, mouse ES cells, Bmi1 luciferase knock-in, single point. 24 h; 100% = twice the neutral-well signal. reporter increase, % at 12.5 µM. actives 2% (n = 350,000). AID 602393, 2012; in the data active means activation above about 40%;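 further: 0% = median of the plate's neutral control wells and 100% = double that signal; a rise in the Bmi1 reporter signal indicates esBAF inhibition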
SMARCA2 act – SMARCA2 (BRM) function activators, primary screen, cell-based, luminescence, high throughput; MG213 cells, MMTV-luciferase reporter, dexamethasone, overnight; activation, % at 9.1 µM; actives 1% (n = 370,000); AID 652017, 2013; in the data active means activation above about 7.8%;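 further: 0% = vehicle wells and 100% = reference activator wells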
HSF-1 act – HSF-1 activators, primary screen, NIH3T3-HGL cells, MG132 stress, luminescence, single point; NIH3T3-HGL HSF-1 luciferase reporter, 8 h; 100% = twice DMSO control signal; activation, % at 9 µM; actives 1.7% (n = 300,000); AID 504408, 2011;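 active means mean replicate activation of at least 50% with a set share of replicates each reaching 50%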;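 further: 0% = median of the neutral control wells and 100% = twice that signal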
Wnt bcat act – Wnt/beta-catenin pathway activators, primary screen, cell-based, plate reader, single point; Wnt/beta-catenin reporter cell assay, activator; activation, % at 9.35 µM; actives 1.2% (n = 300,000); AID 743398, 2014; in the data active means activation above about 30%, passing the limit was not always enough;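 further: 0% = neutral control wells and 100% = positive control wells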
The depositor's hits bear a star; ? = inconclusive; / = no result given.

SMILES	HSF1 inh	MITF TRPM1 HTS	esBAF inh	SMARCA2 act	HSF-1 act	Wnt bcat act
Cc1c(/C=C/C(=O)c2ccc(Cl)s2)cnn1C	15	/	?	0	0	61*
Cc1[nH]nc2c1C(c1ccoc1)C(C#N)=C(N)O2 (stereo not given)	6	7	/	-2	15	/
c1ccc2c(COn3nnc4ccccc43)cccc2c1	20	64	56*	5	40	/
COc1ccc(NC(=O)/C=C/c2cccc(Br)c2)cn1	14	44	67*	-2	11	-4
CCCc1cc(C(=O)Nc2cccnc2)no1	-4	/	15	3	-23	41*
O=C(CCCc1nc2ccccc2s1)Nc1ccccc1	1	-12	-10	4	-3	2
COc1cc(/C=c2\s/c(=C(/C#N)C(=O)N3CCCC3)n(-c3ccccc3)c2=O)ccc1O	/	/	2	1	/	9
Cc1ccccc1-c1ccc([C@H]2[C@@H](CO)N3CCCCN(C(=O)NC4CCCC4)C[C@H]23)cc1	/	/	-4	/	/	/
O=C(C1=C[C@@H](C2CC2)C[C@@H](OCc2ccc(CO)cc2)O1)N1CCN(Cc2ccccc2)CC1	87	-10	-8	0	104*	-5
C[C@@H]1CCCCO[C@H](CN(C)S(=O)(=O)c2ccccc2)[C@@H](C)CN([C@H](C)CO)C(=O)c2cc(NC(=O)CCC(F)(F)F)ccc2O1	/	/	-3	/	/	/
CCOc1ccc(C(=O)Nc2ccc(Cl)cn2)cc1Cl	12	103*	132*	4	50	?
Cc1oc(-c2cccc(Cl)c2)nc1CN1CCCC(C(=O)NC(C)c2ccc3c(c2)OCCO3)C1 (stereo not given)	27	-16	-1	-1	54*	0
Cc1ccc(N/C=C(/C#N)c2ccsc2)cc1	26	38	68*	5	53*	/
COc1cccc(NC(=O)c2nc(SC)ncc2Cl)c1	-1	-1	-3	-2	6	2
O=C(C1CC1)N1CC[C@@H]2[C@@H](CO)Nc3ccc(Br)cc3[C@@H]21	/	/	2	/	/	/
COc1ccccc1CNC(=O)C[C@H]1C[C@@H]2c3cc(NS(C)(=O)=O)ccc3O[C@@H]2[C@H](CO)O1	/	/	3	/	/	/
CN(CC(=O)Nc1ccc(N2CCOCC2)cc1)CC(=O)Nc1ccc(N2CCOCC2)cc1	3	5	-6	-4	-1	1
CCCCCN(C(=O)CCC(=O)OCC(=O)c1ccc(CCC)cc1)c1c(N)n(CCCC)c(=O)[nH]c1=O	3	-9	-23	0	9	-2
c1ccc2c(C3=NNC(=NC4CC4)SC3)c[nH]c2c1	87	-37	/	4	157*	/
O=C(NCCc1ccccc1)c1cccc(NC(=O)C2CC2)c1	/	61	52*	5	/	0
CCCCCN(C(=O)CCC(=O)OCC(=O)c1ccc(C(C)(C)C)cc1)c1c(N)n(CCCC)c(=O)[nH]c1=O	25	30	/	-1	76*	0
COc1ccc(CNC(=O)C[C@H]2CC[C@H](NC(=O)c3cccc(F)c3)[C@@H](CO)O2)cc1	/	/	-3	/	/	/
CC1=CC2=C(OC1N(C)C)c1cccc3cccc(c13)C2=O (stereo not given)	35	3	7	/	63*	/
CO[C@@H]1CN(C)C(=O)c2cc(NS(=O)(=O)c3cn(C)cn3)ccc2OC[C@H](C)N(CCC(F)(F)F)C[C@@H]1C	/	/	-10	/	/	/
O=C(C1CCOCC1)N1C[C@@H]2[C@H](c3ccccc31)[C@H](CO)N2C(=O)c1ccccc1	/	/	-1	/	/	/
COc1ccc(NC(=O)C2CC2)cc1-n1cnnn1	-72*	/	0	0	-76	-5
COc1cccc2cc(C(=O)OCC(=O)N3CC(C)OC(C)C3)c(=O)oc12 (stereo not given)	/	63	64*	3	/	-2
Cc1oc(C(C)(C)C)cc1C(=O)Nc1ccc2c(c1)OCCO2	7	40	44*	4	-1	/
CN(CCc1ccccn1)S(=O)(=O)c1ccccc1F	-1	/	-5	-6	2	-5
Cc1ccc2nc3ccc(N4CCN(C)CC4)nn3c(=O)c2c1	8	33	49*	6	15	/
